The source made the active and inactive calls. Unless noted, how the calls were made is not given here.

Assay [1] is described as follows: HepG2 liver cancer cell viability effects, profiling panel, resazurin fluorescence, 24 h, PK04 Diversity Set (AID 1172). Further: test concentration not given here. To be noted: higher = more signal.
Assay [2] in a line: basal S. cerevisiae growth modulation, no modifier, primary screen, OD600, strain BY4716, 24 h, basal condition (AID 1173). To be noted: OD600, 24 h, higher = more signal, called active from +8 up or from −8 down.
Assay [3] can be described thus: MM1S myeloma cell viability, profiling panel, resazurin fluorescence, basal, 24 h, PK04 Diversity Set (AID 1174).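 Further: MM1S multiple myeloma cell line; test concentration not given here.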 To be noted: higher = more signal, called active from +8 up or from −8 down. A general note: Resazurin is reduced to fluorescent resorufin, in cell work by metabolically active cells.
Assay [4] addresses Dihydroorotate dehydrogenase (quinone), mitochondrial (Plasmodium falciparum (isolate 3D7)) (UniProt Q08210). In words: PfDHODH enzyme inhibitors, primary screen, biochemical, C-terminal His tag, absorbance 600 nm (AID 1175).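 Further: recombinant parasite enzyme with a five histidine tag at its C terminus; test concentration not given here.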 To be noted: DCIP absorbance 600 nm, higher = more signal, called active from +8 up or from −8 down.
Assay [5] in a line: P. aeruginosa biofilm formation inhibitors, primary screen, strain PAO1, LB-PBS medium, absorbance 600 nm (AID 1176). Further: test concentration not given here. To be noted: P. aeruginosa PAO1 growth/biofilm, A600, 12 h; higher = more signal.
Assay [6] in a line: S. cerevisiae RM11-1a growth modifiers, primary screen, strain RM11-1a, OD600, basal, 24 h (AID 1177).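 Further: cultures grown under basal conditions with no added stressor; test concentration not given here.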 To be noted: OD600, 24 h, higher = more signal, called active from +8 up or from −8 down.
Assay [7] in a line: E. coli acrAB mutant growth effects, primary screen, E. coli filamentation inducers, strain DRC39, OD650, 24 h (AID 1178).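 Further: growth measured as culture turbidity by optical density at 650 nm; test concentration not given here.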 To be noted: higher = more signal, called active from +8 up or from −8 down.
A short description of assay [8]: E. coli acrAB mutant growth effects, primary screen, E. coli filamentation inducers, strain DRC39, OD650, 48 h (AID 1179).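 Further: screen aims at cell division blockers that make cells filament.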 To be noted: E. coli DRC39 delta-acrAB growth, higher = more signal, called active from +8 up or from −8 down.
Assay [9] in a line: RPMI8226 myeloma cell viability, profiling panel, resazurin fluorescence, basal, 24 h, PK04 Diversity Set (AID 1180).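 Further: RPMI8826 multiple myeloma cell line at 5000 cells per well; test concentration not given here.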 To be noted: higher = more signal.
Assay [10] deals with E3 ubiquitin-protein ligase XIAP (Homo sapiens) (UniProt P98170). In words: XIAP binders, primary screen, biophysical, small-molecule microarray, fluorescence 635 nm (AID 1181).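 Further: score merges 667 nm emission and signal to noise over triplicate slides.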 To be noted: small-molecule microarray binding, higher = more signal.
Sequence of E3 ubiquitin-protein ligase XIAP (Homo sapiens) (P98170 whole entry, looked up): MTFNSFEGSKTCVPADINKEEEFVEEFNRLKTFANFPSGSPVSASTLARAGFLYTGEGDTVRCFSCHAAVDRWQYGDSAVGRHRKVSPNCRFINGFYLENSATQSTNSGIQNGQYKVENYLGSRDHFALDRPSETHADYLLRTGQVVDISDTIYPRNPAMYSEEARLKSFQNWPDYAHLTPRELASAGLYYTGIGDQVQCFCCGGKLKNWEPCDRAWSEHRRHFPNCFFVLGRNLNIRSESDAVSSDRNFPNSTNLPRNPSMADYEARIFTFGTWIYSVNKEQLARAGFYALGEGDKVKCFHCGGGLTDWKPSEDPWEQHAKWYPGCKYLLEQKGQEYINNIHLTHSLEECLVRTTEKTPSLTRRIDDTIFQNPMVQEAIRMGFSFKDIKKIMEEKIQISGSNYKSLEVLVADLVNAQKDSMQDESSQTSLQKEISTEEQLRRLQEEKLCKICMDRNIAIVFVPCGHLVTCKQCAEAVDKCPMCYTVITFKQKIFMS

Sequence of Dihydroorotate dehydrogenase (quinone), mitochondrial (Plasmodium falciparum (isolate 3D7)) (Q08210 whole entry, looked up): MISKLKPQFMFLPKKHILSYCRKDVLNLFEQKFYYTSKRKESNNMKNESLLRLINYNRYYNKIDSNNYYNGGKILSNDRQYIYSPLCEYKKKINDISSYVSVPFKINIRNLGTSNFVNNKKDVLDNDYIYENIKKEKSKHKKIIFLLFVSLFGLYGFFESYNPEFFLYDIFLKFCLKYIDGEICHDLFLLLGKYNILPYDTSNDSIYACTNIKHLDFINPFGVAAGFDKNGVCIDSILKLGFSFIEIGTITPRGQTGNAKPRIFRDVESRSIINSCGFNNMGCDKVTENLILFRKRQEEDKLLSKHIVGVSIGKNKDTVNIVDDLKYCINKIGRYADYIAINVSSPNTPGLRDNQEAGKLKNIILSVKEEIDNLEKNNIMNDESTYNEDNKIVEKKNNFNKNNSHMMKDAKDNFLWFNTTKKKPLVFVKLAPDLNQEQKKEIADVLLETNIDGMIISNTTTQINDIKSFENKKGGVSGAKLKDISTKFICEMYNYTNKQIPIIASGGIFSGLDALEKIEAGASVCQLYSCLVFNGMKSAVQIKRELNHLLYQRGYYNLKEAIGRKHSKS

`C=CCOC(=O)[C@@H]1[C@H]2C(=O)O[C@H](c3ccccc3)[C@H](c3ccccc3)N2[C@H](c2ccc(OCCOC(=O)[C@@H]3C[C@@H]4C(=O)N[C@@H](Cc5ccccc5)C(=O)N4[C@@H]3c3cccc(OCCO)c3)cc2)[C@@]12C(=O)Nc1ccc(I)cc12`: the z-score was 0.134 in [1]; 1.94 (inactive) in assay [2]; 0.375 (inactive) in assay [3]; 2.17 (inactive) in [5]; 2.94 (inactive) in assay [6]; 0.421 (inactive) in assay [7]. Moreover, the z-score was -0.463 (inactive) in assay [8] and 0.318 in assay [9]. Further, the composite z-score in assay [4] is -0.0168 (inactive); in assay [10] it was 0.434.
Take `O=C(CS)NCCCCCCNC(=O)[C@@H]1C[C@@H]2C(=O)N3CCC[C@H]3C(=O)N2[C@@H]1c1ccc(O)cc1`: the z-score in assay [1] is -0.564; in [2], 0.784 (inactive); in [3], 0.357 (inactive); in assay [5] it was -0.158 (inactive); in assay [6], 1.24 (inactive); in assay [7], -0.0727 (inactive). Moreover, the z-score in [8] was -0.313 (inactive); in [9], -0.449. The composite z-score in [4] is 0.586 (inactive); in assay [10] it was 0.0153.
For the molecule `O=C1C2C=CC(C(O)c3ccc(F)cc3)N(Nc3ccccc3)C2C(=O)N1c1ccccc1` (stereo not given), the z-score in assay [1] was -1.24; in assay [2] it was -3.05 (inactive); in assay [3] it was -1.33 (inactive); in assay [5], 0.888 (inactive); in assay [6] it was 0.723 (inactive); in assay [7], -0.811 (inactive). The results for the z-score in assay [8] and in assay [9] were 0.128 (inactive) and -0.535, respectively. Further, the composite z-score was 0.485 (inactive) in assay [4] and -0.229 in [10].
As to `CO[C@H]1O[C@H](CO)[C@@H](OC(=O)Nc2ccc(Oc3ccccc3)cc2)[C@H](OC(=O)Nc2ccccc2)[C@H]1OC(=O)Nc1ccccc1`, the z-score was -2.18 in assay [1]; -0.494 (inactive) in [2]; -2.36 (inactive) in [3]; 1.97 (inactive) in [5]; 2.67 (inactive) in assay [6]; 1.57 (inactive) in [7]. For the same molecule, the z-score in [8] was 0.561 (inactive); in assay [9], -2.48. In addition, the composite z-score in [4] is -0.996 (inactive); in assay [10], 0.0668.
Consider `COCCOC(=O)N1C(=O)[C@@]2(c3cc(C#CCNC(N)=O)ccc31)[C@H](C(=O)N1CCN(c3ncccn3)CC1)[C@H]1C(=O)O[C@H](c3ccccc3)[C@H](c3ccccc3)N1[C@@H]2c1ccccc1OCCO`, for which the z-score is 0.841 in [1]; 2.3 (inactive) in assay [2]; 0.0815 (inactive) in [3]; 0.669 (inactive) in assay [5]; 3.47 (inactive) in assay [6]; 0.559 (inactive) in assay [7]. The z-score was -0.438 (inactive) in [8] and 0.147 in [9]. Further, the results for the composite z-score in [4] and in assay [10] were 0.373 (inactive) and 0.0611, respectively.
Turning to `CCOC(=O)C1=C[C@@H](C(C)C)N(S(=O)(=O)c2ccc(C)cc2)[C@H]1c1ccc(C(C)C)cc1`, the z-score in [1] is 0.346; in [2] it was 1.05 (inactive); in assay [3], 0.52 (inactive); in assay [5], -0.281 (inactive); in assay [6] it was 0.55 (inactive); in assay [7] it was -0.558 (inactive). In addition, the z-score in assay [8] is 0.399 (inactive); in assay [9], 0.548. Besides, the composite z-score in [4] is -1.11 (inactive); in assay [10], -0.192.
On to `CCOC(=O)C[C@H]1[C@H](OC(=O)Cc2ccc3c(c2)OCO3)[C@@H](NC(=O)C2CCCCC2)c2cc(OCCCO)ccc2N1C(=O)Cc1ccc(OC)cc1`, for which the z-score in assay [1] is -0.778; in assay [2], -0.815 (inactive); in assay [3], 0.184 (inactive); in assay [5], 0.183 (inactive); in [6], -1.53 (inactive); in assay [7], 0.015 (inactive). In addition, the z-score was 0.424 (inactive) in assay [8] and 0.283 in assay [9]. Further, the figures for the composite z-score in assay [4] and in [10] were -0.974 (inactive) and 0.0413, respectively.
As to `COc1ccc([Si](C)(C)[C@H]2[C@H](CC(=O)N(CCO)Cc3ccccc3)O[C@@]3(C(=O)N(Cc4cccc(N5CCC5=O)c4)c4ccccc43)[C@@H]2C)cc1`, the z-score in assay [1] is -0.412; in [2], -0.0113 (inactive); in assay [3], -2.76 (inactive); in assay [5] it was 0.295 (inactive); in [6] it was 1.17 (inactive); in [7] it was 0.405 (inactive). For the same molecule, the z-score was 0.169 (inactive) in [8] and -3.11 in assay [9]. For the same molecule, the results for the composite z-score in [4] and in assay [10] were -1.19 (inactive) and 0.0259, respectively.
Regarding `COc1ccc([Si](C)(C)[C@H]2[C@H](CCn3cc([C@H](O)c4ccccc4)nn3)O[C@@]3(C(=O)N(Cc4cccc(N5CCC5=O)c4)c4ccccc43)[C@@H]2C)cc1`, the z-score in [1] is 0.429; in [2], -1.53 (inactive); in [3], -0.85 (inactive); in assay [5] it was 1.59 (inactive); in assay [6] it was -0.101 (inactive); in assay [7] it was 0.898 (inactive). The z-score in assay [8] is 1.02 (inactive); in assay [9], 0.388. Also, the composite z-score is -1.21 (inactive) in assay [4] and 0.166 in [10].
For `COc1c(C)cc(-c2cc3c(c(-c4ccc(Oc5ccccc5)cc4)n2)[Si](C(C)C)(C(C)C)OC3)cc1C`, the z-score in [1] was -0.566; in assay [2], 2.09 (inactive); in assay [3], -0.391 (inactive); in [5], 1.18 (inactive); in [6], 1.19 (inactive); in assay [7], -0.227 (inactive). The z-score in assay [8] is -0.707 (inactive); in assay [9], -0.155. Besides, the composite z-score in assay [4] is 0.567 (inactive); in assay [10], -0.187.
On to `CC(C)Cc1ccc(CN2CC[C@@H](NS(=O)(=O)c3ccccc3)C2)cc1`, for which the z-score was -0.788 in assay [1]; -14.2 (active) in assay [2]; -1.73 (inactive) in assay [3]; -0.0126 (inactive) in [5]; -1.21 (inactive) in assay [6]; -20.5 (active) in assay [7]. Also, the figures for the z-score in [8] and in assay [9] were -19.9 (active) and -1.03, respectively. The composite z-score in assay [4] is -0.371 (inactive); in assay [10] it was -0.178.
In the case of `C=CCC(OC(C)=O)[C@@H]1[C@@H](N(Cc2ccc(-c3ccccc3)cc2)C(=O)Cc2ccc(OC)cc2)c2cc(OCCCO)ccc2N1C(=O)c1ccc2ccccc2n1` (stereo not given in full), the z-score in assay [1] was 0.0252; in assay [2], -0.594 (inactive); in assay [3], 0.525 (inactive); in [5], -0.24 (inactive); in assay [6], -1.15 (inactive); in [7] it was 1.29 (inactive). For the same molecule, the z-score in assay [8] is 0.644 (inactive); in assay [9] it was 1.07. Further, the composite z-score in assay [4] is -0.574 (inactive); in [10] it was -0.266.
With `C=C(COC)C(=O)CC[C@@H](OC(=O)c1cccnc1)c1ccc(CO)o1`, the z-score is 0.114 in assay [1]; -0.0873 (inactive) in assay [2]; 0.78 (inactive) in [3]; 0.649 (inactive) in [5]; -0.318 (inactive) in [6]; 0.831 (inactive) in assay [7]. In addition, the values for the z-score in assay [8] and in assay [9] were 0.555 (inactive) and 0.807, respectively. In addition, the values for the composite z-score in [4] and in [10] were -0.604 (inactive) and -0.0802, respectively.
